The text below walks through data of PubChem BioAssay.

Molecules are shown by their SMILES. For part of these data: Measured potencies and affinities stand elsewhere. Active and inactive are the calls of the source.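 The calls were made as follows, unless noted: active = primary screen active and over 50% activation in each of two duplicate runs; inactive = the rest.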

Test [1] concerns TRPC4 beta (transient receptor potential cation channel C4), mouse. The test is described as follows: activators of mouse TRPC4 channel, confirmation, cell-based, Fluo4 calcium, HEK293 TRPC4beta/mu-opioid, duplicates, 10 µM (AID 2426;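 active = fluorescence ratio normalized to control raised more than 50% in primary screen plus both repeat runs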;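 as to activation: percent rise of integrated ratio over buffer wells lacking compound which define 0%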). The conditions noted are these: Fluo4 calcium fluorescence, at 10 µM; hits give high values.
For test [2], the system named is transient receptor potential cation channel C4 beta (TRPC4), mouse. The test is described as follows: activators of mouse TRPC4 channel, confirmation, cell-based, second round, Fluo4, HEK293 TRPC4beta/mu-opioid, 1 µM (AID 2461). The conditions noted are these: Fluo4 calcium fluorescence, at 1 µM; hits give high values.
Test [3] concerns TRPC4 (transient receptor potential cation channel C4 beta), mouse. The test can be described thus: positive allosteric modulators of mouse TRPC4, confirmation, cell-based, second round, Fluo-4, HEK293 TRPC4beta/mu-opioid, 1 µM (AID 2554;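 active = primary screen hit whose fluorescence ratio, in both repeats, exceeds the weak agonist control mean by 3 SD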). The note with it: DAMGO EC20, Fluo-4 calcium flux, at 1 µM; hits give high values. For orientation: A change in cytosolic calcium serves as a functional read-out for many receptors and channels.

In test [4] the test system is TRPC4 beta (transient receptor potential cation channel C4), mouse. The test can be described thus: positive allosteric modulators of mouse TRPC4, confirmation, cell-based, Fluo-4, HEK293 TRPC4beta/mu-opioid (AID 2555;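 active = primary screen hit whose calcium fluorescence ratio, in both repeats, exceeds the weak agonist control mean by 3 SD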). The conditions noted are these: DAMGO EC20, Fluo-4 calcium flux, at 10 µM; hits give high values.
Test [5] has as its target Short transient receptor potential channel 4 (Mus musculus) (UniProt Q9QUQ5). The test can be described thus: inhibitors of mouse TRPC4 channel, confirmation, cell-based, Fluo4, HEK293 TRPC4beta/mu-opioid (AID 2636;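 active = calcium signal cut by more than 3 SD below the full-agonist control yet still positive, in both repeats and the earlier primary screen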). The conditions noted are these: DAMGO, Fluo4 calcium flux, at 10 µM; hits give high values.
For test [6] the target is unchanged. The test is described as follows: inhibitors of mouse TRPC4 channel, confirmation, cell-based, second round, Fluo4, HEK293 TRPC4beta/mu-opioid, 1 µM (AID 2637;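 active = calcium signal ratio cut to more than 3 SD under the fully stimulated control mean yet still positive, in both repeats and the primary screen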). The conditions noted are these: Fluo4 calcium flux, DAMGO, at 1 µM; hits give high values.
Test [7] shares this target. The test is described as follows: mouse TRPC4 channel activators, dose response, cell-based, HEK293 TRPC4/mu-opioid, Fluo-4 calcium (AID 434937;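 active = primary screen activator hit with a dose response curve and TRPC4 channel activation at any tested dose; inactive = no activation, no dose response, or not a primary hit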).
For test [8] the target is unchanged. The test is described as follows: TRPC4 positive allosteric modulators, dose response, cell-based, HEK293 TRPC4/mu-opioid, Fluo-4 calcium, EC20 DAMGO (AID 434941;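 active = earlier screen potentiator hit that boosts the TRPC4 ion channel at some dose, with a dose response; inactive = no potentiation, no dose response, or not a prior hit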;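 also: calcium entry triggered by an EC20 dose of DAMGO at the co-expressed mu-opioid receptor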).
Test [9] shares this target. The test can be described thus: mouse TRPC4 channel inhibitors, dose response, cell-based, HEK293 TRPC4/mu-opioid, Fluo-4 calcium (AID 434942;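 active = primary screen inhibitor hit that blocks the TRPC4 channel at some tested dose, yielding a dose curve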).
In test [10] the target is Short transient receptor potential channel 6 (Mus musculus) (UniProt Q61143). The test is described as follows: inhibition of mouse TRPC6 channel, confirmation, selectivity assay for TRPC4 inhibitor project, cell-based, HEK293, membrane potential dye, duplicate (AID 434948;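 active = active in primary screen and both duplicates, each dropping signal beyond three positive-control SD with fluorescence still positive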). The note with it: HEK293 TRPC6, membrane potential dye fluorescence, at 10 µM, stimulated with maximal-effect acetylcholine; hits give high values.

Test [11] shares this target. The test is described as follows: activation of mouse TRPC6 channel, confirmation, selectivity assay for TRPC4 activator project, cell-based, HEK293, membrane potential dye, duplicate (AID 434950;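 active = membrane potential signal rise above negative control mean plus 3 SD in both duplicates, also active in the earlier TRPC4 screen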). The conditions noted are these: HEK293 TRPC6, membrane potential fluorescence, at 10 µM; hits give high values.
For test [12] the target is unchanged. The test is described as follows: TRPC6 potentiation by TRPC4 potentiator hits, confirmation, selectivity assay for TRPC4 potentiator project, HEK293 cells, membrane potential dye, duplicate (AID 434952;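 active = compound raising the membrane signal above positive-control mean plus 3 SD in both repeats, and a primary screen hit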). The note with it: HEK293 TRPC6, membrane potential dye fluorescence, at 10 µM, maximal acetylcholine added after compound; hits give high values.
The target of test [13] is Short transient receptor potential channel 4 (Mus musculus) (UniProt Q9QUQ5). The test can be described thus: calcium flux activators in TRPC4/5HT1a cells, counter-screen for TRPC4 activator project, cell-based, second counter screen, HEK293 TRPC4/5HT1a, Fluo-4 (AID 434977;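 active = calcium signal rise above buffer-control mean plus 5 SD in both duplicates, and also a hit in the primary screen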;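 as to activation: plate controls were assay buffer for no effect and maximal serotonin response for full effect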). The note with it: Fluo-4 calcium flux, at 10 µM; hits give high values.
Test [14] in a line: calcium flux inhibitors in TRPC4/5HT1a cells, confirmation, counter-screen for TRPC4 inhibitor project, cell-based, second counter screen, HEK293 TRPC4/5HT1a, Fluo-4 (AID 434978;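 active = primary screen active whose calcium signal fell more than 3 SD beyond the full-serotonin control mean in both duplicate plates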;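 as to outcome: serotonin given first at submaximal then at maximal dose after compound preincubation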). The conditions noted are these: Fluo-4 calcium flux, at 10 µM, serotonin added to trigger calcium flux; hits give high values.
The subject of test [15] is TRPC4 (mouse), co-expressed with 5HT1a in HEK293. The test is described as follows: calcium flux potentiators in TRPC4/5HT1a cells, confirmation, counter-screen for TRPC4 potentiator project, cell-based, second counter screen, HEK293 TRPC4/5HT1a, Fluo-4 (AID 434979;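 active = signal rise over 3 SD above mean of control wells given weak agonist, in both repeats and first screen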). The note with it: Fluo-4 calcium flux, at 10 µM, serotonin added at its EC20 dose; hits give high values.
Test [16] is described as follows: calcium flux activation in mu-opioid HEK293 cells, confirmation, counter-screen for TRPC4 activator project, cell-based, HEK293 mu-opioid receptor line (AID 449723;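 active = hit in primary screen, with calcium signal over 5 SD above buffer well mean in both duplicates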;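 also: counter screen cells carry the mu-opioid receptor alone and lack TRPC4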). The conditions noted are these: Fluo-4 calcium fluorescence, at 10 µM; hits give high values.
Test [17] in a line: calcium flux enhancement in mu-opioid HEK293 cells, confirmation, counter-screen for TRPC4 allosteric potentiator project, cell-based, HEK293 mu-opioid receptor line (AID 449724;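 active = calcium signal rise more than 3 SD above the low-dose agonist control mean, in both duplicate plates and the primary screen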;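 also: HEK293 cells carrying mu-opioid receptor only with no TRPC4 channel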). The conditions noted are these: Fluo-4 calcium flux, at 10 µM, compound added before EC20 DAMGO stimulus; hits give high values.

Short transient receptor potential channel 6 (Mus musculus), sequence (Q61143 whole entry, looked up): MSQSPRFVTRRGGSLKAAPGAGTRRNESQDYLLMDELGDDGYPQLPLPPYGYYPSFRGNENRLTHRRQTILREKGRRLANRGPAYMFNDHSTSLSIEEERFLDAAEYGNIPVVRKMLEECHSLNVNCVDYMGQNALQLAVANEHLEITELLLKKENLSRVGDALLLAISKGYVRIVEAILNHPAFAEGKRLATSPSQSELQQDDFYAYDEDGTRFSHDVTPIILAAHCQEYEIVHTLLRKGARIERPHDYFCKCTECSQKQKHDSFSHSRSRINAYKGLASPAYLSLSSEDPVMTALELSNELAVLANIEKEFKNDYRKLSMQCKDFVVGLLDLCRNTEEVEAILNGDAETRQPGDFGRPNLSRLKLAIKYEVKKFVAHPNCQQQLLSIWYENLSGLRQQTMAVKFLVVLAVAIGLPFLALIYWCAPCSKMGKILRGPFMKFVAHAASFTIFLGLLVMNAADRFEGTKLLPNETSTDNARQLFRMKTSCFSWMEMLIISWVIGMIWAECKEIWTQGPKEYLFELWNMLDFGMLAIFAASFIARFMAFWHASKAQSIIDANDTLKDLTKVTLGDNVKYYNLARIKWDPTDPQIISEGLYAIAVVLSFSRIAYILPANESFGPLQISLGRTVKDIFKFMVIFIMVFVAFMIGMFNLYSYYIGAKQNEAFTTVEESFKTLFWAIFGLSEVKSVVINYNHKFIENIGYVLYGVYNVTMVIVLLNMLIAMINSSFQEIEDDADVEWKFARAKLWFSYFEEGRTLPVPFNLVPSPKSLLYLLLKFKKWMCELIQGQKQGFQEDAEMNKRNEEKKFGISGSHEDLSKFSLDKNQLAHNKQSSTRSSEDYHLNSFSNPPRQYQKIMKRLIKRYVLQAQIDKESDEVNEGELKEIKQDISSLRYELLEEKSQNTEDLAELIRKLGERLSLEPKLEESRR
Short transient receptor potential channel 4 (Mus musculus), sequence (Q9QUQ5 whole entry, looked up): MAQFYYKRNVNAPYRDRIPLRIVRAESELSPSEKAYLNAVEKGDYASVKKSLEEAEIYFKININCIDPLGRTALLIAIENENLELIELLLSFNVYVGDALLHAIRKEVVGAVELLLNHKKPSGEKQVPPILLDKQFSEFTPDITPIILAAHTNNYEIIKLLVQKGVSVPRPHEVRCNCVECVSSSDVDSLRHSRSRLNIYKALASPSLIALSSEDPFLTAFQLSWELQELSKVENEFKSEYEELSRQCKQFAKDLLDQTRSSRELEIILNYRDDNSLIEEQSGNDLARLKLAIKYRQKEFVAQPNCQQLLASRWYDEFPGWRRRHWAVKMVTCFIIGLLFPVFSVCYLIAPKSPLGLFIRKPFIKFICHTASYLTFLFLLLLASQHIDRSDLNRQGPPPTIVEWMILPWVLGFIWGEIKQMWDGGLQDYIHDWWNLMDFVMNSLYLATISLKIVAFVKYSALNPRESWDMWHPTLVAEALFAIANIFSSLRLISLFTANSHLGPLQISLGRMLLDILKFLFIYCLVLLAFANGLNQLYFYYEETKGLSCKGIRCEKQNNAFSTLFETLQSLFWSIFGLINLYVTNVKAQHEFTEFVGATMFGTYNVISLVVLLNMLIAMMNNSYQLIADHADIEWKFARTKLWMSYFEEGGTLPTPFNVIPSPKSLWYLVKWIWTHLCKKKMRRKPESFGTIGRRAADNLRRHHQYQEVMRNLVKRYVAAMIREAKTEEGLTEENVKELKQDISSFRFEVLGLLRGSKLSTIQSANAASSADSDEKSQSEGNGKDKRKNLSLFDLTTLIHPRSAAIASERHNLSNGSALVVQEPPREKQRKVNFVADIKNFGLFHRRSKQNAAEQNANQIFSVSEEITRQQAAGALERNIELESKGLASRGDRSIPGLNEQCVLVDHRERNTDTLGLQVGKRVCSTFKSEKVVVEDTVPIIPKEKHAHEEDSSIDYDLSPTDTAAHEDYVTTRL

For the compound `Cc1ccc(CSc2nnc(-c3cccc(S(=O)(=O)N4CCOCC4)c3)n2C2CCCC2)cc1`, the outcome in [1], in test [2], in test [3], in [4], in [5] and in [6] was inactive. The outcome in test [7], in test [8], in [9], in test [10], in test [11] and in [12] was inactive. The outcome in test [13], in test [14], in test [15], in test [16] and in test [17] was inactive.
On to `C/C(=N\N1CCN(C)CC1)c1ccc(Cl)c(Cl)c1`, for which the result in test [1], in test [2], in test [3], in test [4], in [5] and in test [6] was inactive. In addition, the result in test [7], in [8], in [9], in test [10], in [11] and in test [12] was inactive. Also, the outcome in test [13], in test [14], in test [16] and in [17] was inactive. The potentiation in [15] was 13.3% (active).
`O=C(CCN1CCN(Cc2ccccc2)CC1)Nc1cccc(Br)c1`: the outcome in test [1], in test [2], in test [4], in test [5], in [6] and in test [7] was inactive. In addition, the outcome in test [8], in test [9], in test [10], in test [11], in test [12] and in [13] was inactive. For the same compound, the result in test [14], in test [15], in [16] and in test [17] was inactive. Also, in [3], the potentiation is 21% (active).
In the case of `CCN(CC)CCCN(C(=O)c1cccs1)c1nc(-c2ccc(OC)cc2)cs1`, the outcome in [1], in test [2], in [3], in test [4], in test [5] and in test [6] was inactive. In addition, the result in test [7], in test [8], in test [9], in test [10], in [11] and in [12] was inactive. Moreover, the result in test [13], in test [14], in test [15], in test [16] and in test [17] was inactive.
With `CN(C)C(CNc1ccc(C(N)=O)cc1[N+](=O)[O-])c1ccccc1` (stereo not given), the result in test [1], in test [2], in test [3], in test [4], in test [5] and in test [6] was inactive. The outcome in test [7], in test [8], in test [9], in test [10], in test [11] and in [12] was inactive. The result in test [13], in test [14], in test [15], in test [16] and in test [17] was inactive.
On to `Cc1ccc(C)n1-c1nnc(N2CCC(C(=O)NCCCN3CC(C)CC(C)C3)CC2)s1` (stereo not given), for which the figures for the activation in test [1] and in test [13] were 67% (active) and 20.3% (active), respectively. The result in [2], in [3], in test [4], in [5], in [6] and in [7] was inactive. Moreover, the outcome in test [8], in test [9], in test [10], in test [11], in test [12] and in [14] was inactive. Besides, the result in test [15], in test [16] and in test [17] was inactive.
As for `CCN(CC)CCN(Cc1cc2ccc(C)cc2[nH]c1=O)C(=S)Nc1ccccc1C(=O)OC`, the outcome in test [1], in [2], in [3], in test [4], in test [6] and in test [7] was inactive. The result in test [8], in test [9], in test [10], in [11], in test [12] and in test [13] was inactive. The result in test [14], in test [15], in [16] and in [17] was inactive. Also, the inhibition in [5] is 85% (active).
In the case of `CC(C)C(=O)N1CCN(c2ccccc2NC(=O)c2ccco2)CC1`, the outcome in test [1], in [2], in test [3], in test [4], in test [6] and in test [7] was inactive. Besides, the outcome in test [8], in [9], in test [10], in test [11], in [12] and in test [13] was inactive. The outcome in test [14], in [15], in test [16] and in test [17] was inactive. Also, the inhibition in test [5] was 84% (active).
`CN1CCN(S(=O)(=O)c2ccc(Br)c3ccccc23)CC1`: the outcome in test [1], in test [2], in [3], in test [4], in test [5] and in test [6] was inactive. The outcome in test [7], in [8], in test [9], in test [10], in test [11] and in test [12] was inactive. Moreover, the outcome in [13], in test [14], in test [16] and in [17] was inactive. The potentiation in [15] is 26.5% (active).
On to `CN1CCN(c2ccc(Cl)cc2NC(=O)/C=C/c2cccc(F)c2)CC1`, for which the outcome in test [1], in test [2], in test [4], in [5], in [6] and in test [7] was inactive. Besides, the result in [8], in test [9], in test [10], in test [11], in test [12] and in [13] was inactive. Further, the outcome in [14], in test [16] and in [17] was inactive. Further, the potentiation is 11% (active) in test [3] and 41.1% (active) in test [15].
Turning to `COc1ccc(-c2cc(C3CCN(c4cc(Cl)nc(N)n4)CC3)[nH]n2)cc1`, the outcome in [1], in test [2], in test [3], in [5], in [6] and in test [7] was inactive. Also, the outcome in test [8], in [9], in test [10], in [11], in test [12] and in [13] was inactive. The outcome in test [14], in test [16] and in [17] was inactive. Also, the potentiation is 20% (active) in test [4] and 80.5% (active) in test [15].
For `Cc1oc2c(c1C(=O)c1ccccc1)C(=O)C(=O)c1ccccc1-2`, the outcome in test [1], in test [2], in test [3], in test [4], in test [6] and in test [7] was inactive. In addition, the outcome in [8], in [9], in [10], in test [11], in [12] and in [13] was inactive. For the same compound, the result in test [15], in test [16] and in [17] was inactive. For the same compound, the inhibition in test [5] was 68% (active); in test [14] it was 30.8% (active).
On to `CCOC(=O)C1=C(C)N(c2ccccc2)C(=O)NC1c1cccc([N+](=O)[O-])c1` (stereo not given), for which the result in test [1], in test [2], in test [3], in [4], in test [5] and in test [6] was inactive. For the same compound, the result in test [7], in test [8], in [9], in test [10], in test [11] and in test [12] was inactive. Also, the result in test [13], in [14], in test [16] and in test [17] was inactive. For the same compound, the potentiation in [15] was 9.17% (active).
For `CC(CCc1ccc(O)cc1)N(C)CCc1ccccc1` (stereo not given), the result in test [1], in [2], in test [3], in test [4], in [5] and in test [6] was inactive. The outcome in test [7], in [8], in test [9], in test [10], in [11] and in test [12] was inactive. Also, the outcome in [13], in test [14], in test [15], in test [16] and in [17] was inactive.
Turning to `Cc1cc(C)c(C(=O)c2ccc(C(=O)N3CCCCC3)cc2)c(C)c1`, the outcome in test [1], in test [2], in test [3], in test [4], in test [5] and in test [6] was inactive. The outcome in test [7], in test [8], in test [9], in test [10], in [11] and in test [12] was inactive. The outcome in test [13], in test [14], in [15], in [16] and in test [17] was inactive.

A word on the inhibition: it is the percentage by which the read-out fell short of the control.
